Laboratory results: PubChem BioAssay (NCI)
Compounds without any hit were thinned out: in the full panel of roughly 83,000, 20% have a hit.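 Method: cells in 96-well plates; compound added at one concentration; 48 h incubation; percent growth measured; values under 10 scored active.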 Unmarked numbers belong to inactive results. Activity calls are given as the source filed them.

Tested on: HL-60(TB) leukemia
Experiment: NCI-60 one-dose screen, 48 h (100 = growth as untreated, 0 = no growth, -100 = all killed)
Conditions: 10 µM unless noted

Compound	growth
CCCCn1c(Cc2ccc(OC)cc2)nc2cc(OC)c(OC)cc2c1=O	79.3%
CC(C)(C)OC(=O)N1CCc2c(sc3ncnc(N/N=C/c4ccccc4Br)c23)C1	94.8%
COC(=O)C1(NC(=O)CNC(=O)OCc2ccccc2)CCCC1	90.4%
COc1ccc(Cn2c(SC)nc(=O)n(Cc3ccc(Cl)cc3)c2=O)cc1	94.2%
O=[N+]([O-])c1cccc(/C=N\Nc2ccccc2)c1	20.1%
Cc1nc2c(nnn2-c2ccccc2)c2nc(-c3ccc(Cl)cc3)oc(=O)c12	98.8%
CC(=O)c1ccc(NS(=O)(=O)c2cccc(C(=O)Nc3ccc(Br)cc3)c2)cc1	47.3% [25 µM]
CSc1nc(N)c(NS(=O)(=O)c2ccc(C(C)=O)cc2)c(=O)[nH]1	108%
Nc1ccc(Oc2ccccc2)c(Cl)c1	119%
Cc1ccc(C(=O)NN2C(=O)CSC2c2ccc(Cl)cc2)cn1 (stereo not given)	139%
CCN(CC)CCNc1ccc([N+](=O)[O-])c2sc3ccccc3c(=O)c12	17%
CCCCc1n(Cc2ccc3ccccc3c2)c2ccccc2[n+]1Cc1ccc2ccccc2c1	-59.2% (active)
O=C(CSc1ncccc1C(=O)O)Nc1ccc(Oc2ccccc2)cc1	87.5%
COc1ccc(-n2nnc3c(sc4ccccc43)c2=O)cc1	94.6%
Oc1ccc(C(c2ccc(O)cc2)c2ccc(Cl)cn2)cc1	101%
O=C(Cc1nc2cc(Cl)c(Cl)cc2nc1CC(=O)c1cccnc1)c1cccnc1	39.6%
COCCNC(=O)Cc1cc(-c2ccc(Cl)cc2)n(-c2ccccc2)c1C	66.4%
Clc1ccc(-c2nnc(COc3ccccc3Cl)o2)cc1	120%
Oc1ccc(-c2nc(-c3ccc4oc5ccc(-c6[nH]c(-c7ccc(O)cc7)nc6-c6ccccc6)cc5c4c3)c(-c3ccccc3)[nH]2)cc1	39.9%
CCN(CC)CCCC(C)Nc1ccnc2c(OC)cccc12 (stereo not given)	52.6%

Compound	growth
CC/C(=C\c1ccc(OC)cc1)C(=O)c1ccc(OC)cc1	131%
CN(C)S(=O)(=O)n1cnc([C@@H]2[C@@H]3C(=O)OC[C@@H]3C[C@]23N=CN(Cc2ccccc2)C3=O)c1	123%
Cc1c(O)nc(N)[nH]c1=O	137%
O=[N+]([O-])c1cc(CCl)ccc1OCCBr	119%
Cc1cc(-c2ccccc2)on1	89.2%
CCOC(=O)/C(C)=C\c1ccc(OC)c(OC)c1	88.4%
C=CC(=O)Nc1cc2c(Nc3ccc(F)c(Cl)c3)ncnc2cc1C#CC(C)(C)N1CCN(C)CC1	-47.6% (active)
CCC(CCCN(CC)CCc1ccccc1)OC(=O)c1cc(OC)c(OC)c(OC)c1 (stereo not given)	95%
CC(=O)Nc1ccc(S(=O)(=O)n2ccc(-c3ccc4c(c3)CCC(C)(C)O4)n2)cc1	91.9%
OCCN1CCN(CCCN2c3ccccc3Sc3ccc(C(F)(F)F)cc32)CC1	32.7%
c1cc(-c2ccc3c(c2)OCO3)n2nccc2n1	98.4%
Cn1c2ccc(Cl)cc2c2nn(C(=O)c3ccccc3)c(=O)nc21	113%
O=C(CSc1nnc(-c2cccnc2SCc2ccccc2)o1)Nc1nc(Cl)cc(Cl)n1	98.3%
CSc1nc2c(c(=O)n1C)CN(Cc1ccccc1)C(=O)CN2	84.9%
c1ccc2c(-c3nc(-c4c[nH]c5ncccc45)cs3)c[nH]c2c1	88%
NCCCNc1nc2ccccc2c2c(=O)c3cc(Cl)ccc3sc12	-56.8% (active)
Cc1nc2c(O)cccc2cc1CO	81.7%
CC1=C(O)C(=O)CC1	112%
O=C(NCCCO)c1cc(Cl)ccc1O	-13.5% (active)
CNC(=O)c1cc(Oc2ccc3nc(NC(=O)Nc4ccc(CN5CCOCC5)c(C(F)(F)F)c4)sc3c2)ccn1	17.1%
